Assay results published in PubChem BioAssay (NCATS).
Where “and” joins values, the source holds several entries; their conditions need not be identical. Equal values may be shown once. Inconclusive results are not listed. Calls of active or inactive are those of the source. Unless noted, calls come from the whole dose curve; as a rule, active = well fitted curve in the direction sought with a large enough effect; inconclusive = small, poorly fitted or top-dose-only effect, or another doubt; inactive = no such curve, though single readings can be large; an effect the other way counts as inactive or inconclusive.

Key:
[1] = Cell Viability - HUV-EC-C (AID 542);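 note: cells exposed to compound for 40 hours; % is set by controls: 0 for no effect and ±100 for the full control effect; nearly all actives have a fitted effect of over 35% in size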
Summary of the method: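 Decrease in cellular ATP, quantified by luciferase luminescence, reflects toxicity in normal human vascular endothelial HUV-EC-C cells given compound for 40 hr in complete culture medium. Values are AC50s from concentration-response curves.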

[2] = Cellular Toxicity (caspase-3) MRC-5 (AID 659);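 note: 0% = DMSO basal and 100% = 10 µM staurosporine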
Summary of the method: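 Concentration-dependent caspase 3/7 activation is measured in human normal lung fibroblasts (MRC-5) following 16-hour treatment. AC50 values come from standard Hill-equation modeling of luminescence normalized to DMSO and 10 uM staurosporine.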

[3] = Cellular Toxicity (caspase-3) Mesangial (AID 660);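 note: combined caspase 3 and 7 activity read by Caspase-Glo luminescence; cells exposed to compound for 16 h before the caspase read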
Summary of the method: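 Concentration-response qHTS: compound-induced rise in caspase 3/7 luminescence in human mesangial cells after 16 h, normalized to DMSO and 100 uM tamoxifen controls.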

[4] = Cellular Toxicity (caspase-3) Hek293 (AID 664); settings: HEK293 caspase-3 activation, DMSO = 0%, 100 µM tamoxifen = 100%; at 92.2 µM (top of the series);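 note: cells exposed to compound for 16 h at 37 °C before readout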
Summary of the method: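 Activation of caspase-3/7 is measured as increased luminescence from cleaved peptide-aminoluciferin substrate in HEK293 cells treated 16 hours at 37 °C. AC50 values come from Hill-equation fits of concentration-response data.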

[5] = Cellular Toxicity (caspase-3) NIH 3T3 (AID 666);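 note: caspase signal read after 16 h compound exposure; 0% = DMSO basal and 100% = 100 µM tamoxifen stimulation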
Summary of the method: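 Concentration-response qHTS in NIH 3T3 mouse fibroblasts scores caspase-3/7 activation as rising luminescence after 16 hr compound exposure. Signals are scaled between DMSO-only and 100 uM tamoxifen.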

[6] = Cell Viability - LYMP1-003 - Assay at 40 hr (AID 964); note: % is set by controls: 0 for no effect and ±100 for the full control effect; nearly all actives have a fitted effect of over 60% in size
Summary of the method: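 This qHTS cytotoxicity screen treats human lymphoblastoid cells (LYMP1-003) with compounds for 40 hr and quantifies cellular ATP via luciferase luminescence.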

[7] = Cell Viability - LYMP2-004 (AID 966);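 note: plate controls were DMSO only for no effect and tetraoctylammonium bromide control for full effect; nearly all actives have a fitted effect of over 65% in size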
Summary of the method: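 Acute toxicity is scored as a concentration-dependent drop in intracellular ATP, quantified by luciferase luminescence, in human lymphoblastoid cells exposed to compound for 24 hr. AC50 derives from Hill-equation modelling.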

[8] = Cell Viability - LYMP2-009 (AID 968);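 note: cells exposed to compound for 24 h at 37 °C; 0% = DMSO alone and the full-kill end = tetraoctylammonium bromide at 92 µM; nearly all actives have a fitted effect of over 55% in size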
[9] = Cell Viability - LYMP2-011 (AID 969);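 note: 0% = DMSO only and full inhibition = 92 µM tetraoctylammonium bromide; nearly all actives have a fitted effect of over 60% in size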
Summary of the method: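 Acute toxicity is scored as a concentration-dependent drop in intracellular ATP of a human lymphoblastoid line after 24 hr treatment. Values are AC50s modeled with the Hill equation.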

[10] = Cell Viability - LYMP2-017 (AID 972);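 note: cells exposed to compound for 24 hours at 37 °C; % is set by controls: 0 for no effect and ±100 for the full control effect; nearly all actives have a fitted effect of over 55% in size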
Summary of the method: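 Steps: plate 2500 lymphoblastoid cells per well; incubate 5 hr at 37 C; add compound across a concentration series and incubate 24 hr at 37 C; add CellTiter-Glo and read luminescence after 30 min at room temperature; fit Hill curves for AC50.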

[11] = Cell Viability - LYMP2-025 (AID 976);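 note: cells exposed to compound for 24 h at 37 °C; plate controls were DMSO only for no effect and tetraoctylammonium bromide control for full effect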
Summary of the method: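 In qHTS format, LYMP2-025 lymphoblastoid cells in complete culture medium received compound for 24 hr; ATP-based CellTiter-Glo signal gave viability, with AC50 derived by Hill equation.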

[12] = Cell Viability - LYMP2-026 (AID 989);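 note: cells exposed to compound for 24 h at 37 °C; % is set by controls: 0 for no effect and ±100 for the full control effect; nearly all actives have a fitted effect of over 50% in size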
Summary of the method: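 Concentration-dependent loss of intracellular ATP in human lymphoblastoid cells after 24 hr at 37 C, quantified by luciferase luminescence. AC50 derived from standard Hill equation.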

[13] = molecular target: Vitamin D3 receptor (Homo sapiens) (UniProt P11473); experiment: qHTS assay for small molecule agonists of vitamin D receptor signaling (AID 588543; calls by dose curve;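 note: 0% = DMSO basal and 100% = reference agonist control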)
Summary of the method: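 Reporter cells (HEK293T, VDR-UAS-bla) were seeded in medium with 2% charcoal-stripped serum and incubated 5 h, then compounds in concentration series were added for 16 h at 37 °C. Stimulation was scaled between DMSO basal and 50 nM 1α,25-dihydroxyvitamin D3.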

[14] = qHTS assay for small molecule activators of the p53 signaling pathway (AID 651743; active = well fitted activation curve with a large enough effect in the signal ratio, not every such curve was filed as active; the % refers to the signal ratio; note: % of control where 0% means no effect); settings: HCT-116 p53RE-bla, beta-lactamase FRET ratio, 16 h; activation: stronger effect = higher value
Summary of the method: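 Screen for p53 pathway agonists uses stably transfected p53RE-bla HCT-116 cells, 4,000 per well, treated 16 h at 37 C with compounds in DMSO.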

[15] = qHTS assay for small molecule disruptors of the mitochondrial membrane potential - 1 hr assay (AID 651754; calls by dose curve; note: % is set by controls: 0 for no effect and ±100 for the full control effect; nearly all actives have a fitted effect of over 35% in size)
Summary of the method: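 Steps: seed HepG2 cells and let attach overnight; pin-transfer compound or vehicle; incubate 1 hr at 37C; add Mito-MPS dye for 30 min; read two-channel fluorescence for monomer and aggregate forms.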

[16] = molecular target: Nuclear receptor ROR-gamma (Homo sapiens) (UniProt P51449); experiment: qHTS assay for small molecule antagonists of the retinoid-related orphan receptor gamma (ROR-gamma) signaling pathway (AID 651802);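 note: CHO cells with doxycycline-induced ROR-gamma expression; luciferase reporter luminescence driven by ROR response element; % is set by controls: 0 for no effect and ±100 for the full control effect; nearly all actives have a fitted effect of over 60% in size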
Summary of the method: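 Antagonism is scored as a fall in luminescence from a RORE-luciferase reporter in CHO cells expressing ROR under a TET-inducible promoter, measured 16hr after doxycycline induction in the presence of compound.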

[17] = qHTS assay for small molecule agonists of the antioxidant response element (ARE) signaling pathway measured by Nrf2-dependant transcriptional activity (AID 720636; active = well fitted curve in the direction sought with a large enough effect in the repeat runs; an effect the other way counts as inactive or inconclusive;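 note: HepG2 cells with an ARE-driven luciferase reporter; % of control where 0% means no effect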)
Summary of the method: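 Attachment 6 hr at 37 C, then compound versus DMSO vehicle for 16 hr in ARE-luc HepG2 cells (1% dialyzed FBS); luminescence recorded 30 min after ONE-Glo addition at room temperature.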

[18] = qHTS assay for small molecule agonists of the antioxidant response element (ARE) signaling pathway measured by Nrf2-dependant transcriptional activity - cell viability counter screen (AID 720653; active = well fitted curve in the direction sought with a large enough effect in the repeat runs; an effect the other way counts as inactive or inconclusive; note: % is set by controls: 0 for no effect and ±100 for the full control effect); settings: ARE-bla HepG2 viability, CellTiter-Glo ATP luminescence, 16 h; stronger effect = lower value
Summary of the method: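 Cytotoxicity counter screen: intracellular ATP quantified by CellTiter-Glo luminescence in the same ARE-bla HepG2 plates, after 16 h compound exposure and a 2 h beta-lactamase substrate step.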

[19] = MultiTox-Fluor Cytotoxicity Assay - LYMP1-002 - Live Cells (AID 955);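 note: cells exposed to compound for 16 hours; % is set by controls: 0 for no effect and ±100 for the full control effect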
Summary of the method: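 Cytotoxicity in the human lymphoblastoid line LYMP1-002 is measured as loss of live-cell protease activity after 16 h treatment in complete culture medium. AC50 is derived from Hill-equation fits of qHTS concentration-response data.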

[20] = Cellular Toxicity (caspase-3) HepG2 (AID 654);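 note: cells exposed to compound for 16 hours before reading; 0% = DMSO alone and 100% = caspase signal from 100 µM tamoxifen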
Summary of the method: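 qHTS, HepG2, 1500 cells/well, complete medium; cpd 16 h 37 °C; Caspase-Glo 3/7, 20 min RT; lum. Norm: DMSO vs 100 uM tamoxifen; AC50 Hill fit.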

Sequence of Nuclear receptor ROR-gamma (Homo sapiens) (P51449 whole entry, looked up): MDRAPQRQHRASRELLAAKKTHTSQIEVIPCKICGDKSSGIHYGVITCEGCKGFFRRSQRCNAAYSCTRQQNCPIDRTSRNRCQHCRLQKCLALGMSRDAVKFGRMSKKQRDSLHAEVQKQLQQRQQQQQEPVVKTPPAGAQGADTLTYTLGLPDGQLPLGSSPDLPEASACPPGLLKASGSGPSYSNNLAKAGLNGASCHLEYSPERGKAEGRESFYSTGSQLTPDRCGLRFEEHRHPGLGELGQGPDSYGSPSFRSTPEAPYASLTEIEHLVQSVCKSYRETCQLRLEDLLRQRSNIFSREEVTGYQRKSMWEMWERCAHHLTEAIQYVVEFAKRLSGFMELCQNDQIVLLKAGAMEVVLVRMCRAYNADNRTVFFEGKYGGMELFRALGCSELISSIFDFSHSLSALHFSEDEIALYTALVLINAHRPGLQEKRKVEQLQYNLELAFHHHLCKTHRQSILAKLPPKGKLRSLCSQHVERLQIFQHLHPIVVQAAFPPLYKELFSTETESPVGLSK
Sequence of Vitamin D3 receptor (Homo sapiens) (P11473 whole entry, looked up): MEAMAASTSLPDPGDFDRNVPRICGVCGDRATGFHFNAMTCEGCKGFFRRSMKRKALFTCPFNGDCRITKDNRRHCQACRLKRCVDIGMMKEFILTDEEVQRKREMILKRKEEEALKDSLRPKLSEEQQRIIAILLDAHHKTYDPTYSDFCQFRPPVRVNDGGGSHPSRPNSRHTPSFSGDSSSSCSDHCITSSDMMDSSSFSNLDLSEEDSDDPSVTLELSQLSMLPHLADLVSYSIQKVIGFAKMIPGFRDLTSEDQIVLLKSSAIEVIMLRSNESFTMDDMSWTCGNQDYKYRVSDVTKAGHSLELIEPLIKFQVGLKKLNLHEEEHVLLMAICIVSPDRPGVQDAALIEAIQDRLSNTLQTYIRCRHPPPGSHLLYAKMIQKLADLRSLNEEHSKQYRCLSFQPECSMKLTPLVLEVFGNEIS

O=NN1CCCCC1
inactive: Potency [1] | outcome [2] | outcome [3] | caspase-3 activation [4] -0.0969% | Potency [5] | Potency [6] | Potency [7] | Potency [8] | Potency [9] | Potency [10] | Potency [11] | Potency [12] | outcome [13] | activation [14] -2.94% | Potency [15] | Potency [16] | Potency [17] | max response [18] -0.59%

C=CCCl
inactive: Potency [1] | outcome [2] | Potency [5] | outcome [19] | Potency [6] | Potency [7] | Potency [8] | Potency [9] | Potency [10] | Potency [11] | Potency [12] | outcome [13] | activation [14] -1.58% | Potency [15] | Potency [16] | Potency [17] | max response [18] -2.66%

O=C(Cl)OCc1ccccc1
inactive: Potency [1] | outcome [20] | outcome [2] | outcome [3] | Potency [5] | outcome [19] | Potency [9] | Potency [10] | Potency [11] | Potency [12] | outcome [13] | activation [14] -2.98% | Potency [15] | Potency [16] | Potency [17] | max response [18] 6.86%

CN(C)C(=O)Cl
inactive: Potency [1] | outcome [20] | outcome [2] | outcome [3] | Potency [5] | outcome [19] | Potency [6] | Potency [7] | Potency [8] | Potency [9] | Potency [10] | Potency [11] | Potency [12] | outcome [13] | Potency [15] | Potency [16] | Potency [17] | max response [18] -21%

N#CCBr
inactive: Potency [1] | outcome [20] | outcome [2] | outcome [3] | caspase-3 activation [4] 1.09% | Potency [5] | outcome [19] | Potency [7] | Potency [8] | Potency [9] | Potency [10] | Potency [11] | Potency [12] | Potency [15] | Potency [16] | max response [18] -10.6%

O=C(O)C(Cl)(Cl)Br
inactive: Potency [1] | outcome [20] | outcome [2] | outcome [3] | caspase-3 activation [4] 1.91% | Potency [5] | outcome [19] | Potency [6] | Potency [7] | Potency [8] | Potency [9] | Potency [10] | Potency [11] | outcome [13] | activation [14] -0.303% | Potency [15] | Potency [16] | Potency [17]

OCCCCO
inactive: Potency [1] | outcome [20] | outcome [2] | outcome [3] | Potency [5] | outcome [19] | Potency [6] | Potency [7] | Potency [9] | Potency [11] | outcome [13] | activation [14] -4.12% | Potency [15] | Potency [16] | Potency [17] | max response [18] -2.13%

O=S(=O)(O)F
inactive: Potency [1] | outcome [20] | outcome [2] | outcome [3] | Potency [5] | outcome [19] | Potency [6] | Potency [7] | Potency [8] | Potency [9] | Potency [10] | Potency [11] | Potency [12] | outcome [13] | Potency [15] | Potency [17] | max response [18] -6.55%

N#CC(O)c1ccccc1 (centres undefined)
inactive: Potency [1] | outcome [20] | outcome [2] | outcome [3] | caspase-3 activation [4] 0.0339% | Potency [5] | outcome [19] | Potency [6] | Potency [7] | Potency [8] | Potency [11] | outcome [13] | Potency [16] | Potency [17] | max response [18] 12.9%

Cc1ccc(N)c(C)c1
inactive: Potency [1] | outcome [3] | caspase-3 activation [4] 1.54% | Potency [6] | Potency [7] | Potency [8] | Potency [9] | Potency [10] | Potency [11] | Potency [12] | outcome [13] | Potency [15] | Potency [17] | max response [18] -6.08%

Cc1cnc[nH]1
inactive: Potency [1] | outcome [20] | outcome [2] | outcome [3] | caspase-3 activation [4] -0.172% | Potency [5] | Potency [6] | Potency [7] | Potency [8] | Potency [9] | Potency [10] | Potency [11] | Potency [12] | outcome [13] | activation [14] -6.55% | Potency [15] | Potency [16] | Potency [17] | max response [18] -3.19%

Oc1cc(Cl)ccc1Cl
inactive: Potency [1] | outcome [20] | outcome [2] | outcome [3] | caspase-3 activation [4] -1.46% | Potency [6] | Potency [7] | Potency [8] | Potency [9] | Potency [11] | Potency [12] | outcome [13] | activation [14] 0.543% and -4% | Potency [16] | Potency [17]

c1ccc(NNc2ccccc2)cc1
inactive: Potency [1] | outcome [20] | outcome [3] | caspase-3 activation [4] -0.473% | Potency [5] | outcome [19] | Potency [6] | Potency [8] | Potency [9] | Potency [10] | Potency [11] | Potency [12] | outcome [13] | activation [14] -0.259% and 0.698% | Potency [15] | Potency [16] | max response [18] 0.997% and 18.6%

O=[N+]([O-])c1ccc(Cl)c(Cl)c1Cl
inactive: Potency [1] | outcome [20] | outcome [2] | outcome [3] | caspase-3 activation [4] -0.669% | Potency [5] | outcome [19] | Potency [7] | Potency [8] | Potency [9] | Potency [10] | Potency [11] | Potency [12] | outcome [13] | activation [14] -2.43% | Potency [16] | Potency [17] | max response [18] -7.85%

CC12CC1(C)C(=O)N(c1cc(Cl)cc(Cl)c1)C2=O (centres undefined)
inactive: Potency [1] | outcome [20] | outcome [3] | caspase-3 activation [4] 1.47% | Potency [5] | outcome [19] | Potency [6] | Potency [7] | Potency [8] | Potency [9] | Potency [10] | Potency [11] | Potency [12] | outcome [13] | activation [14] 3.14% | Potency [16] | Potency [17] | max response [18] -1.37% and -4.13%

Nc1cccc(Cl)c1
inactive: Potency [1] | outcome [20] | outcome [2] | outcome [3] | caspase-3 activation [4] 5.51% | outcome [19] | Potency [6] | Potency [7] | Potency [9] | Potency [10] | Potency [11] | Potency [12] | outcome [13] | activation [14] -1.95% | Potency [15] | Potency [16] | max response [18] 2.22%
